Experimental data reported in PubChem BioAssay (NCI).
The panel holds about 83,000 compounds, 20% with a hit somewhere; the sample as a whole holds those more often.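 Growth was measured after 48 h exposure to one concentration of compound in 96-well plates. Values under 10 count as active.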 Activity calls are given as the source filed them.

What was measured:
Test in all cases: NCI-60 one-dose screen, 48 h (100 = growth as untreated, 0 = no growth, -100 = all killed)
Settings in all cases: 10 µM unless noted
SR leukemia = tested on: SR leukemia
RPMI-8226 leukemia = tested on: RPMI-8226 leukemia
OVCAR-8 ovarian = tested on: OVCAR-8 ovarian
OVCAR-5 ovarian = tested on: OVCAR-5 ovarian
OVCAR-4 ovarian = tested on: OVCAR-4 ovarian
SK-OV-3 ovarian = tested on: SK-OV-3 ovarian
IGROV1 ovarian = tested on: IGROV1 ovarian
OVCAR-3 ovarian = tested on: OVCAR-3 ovarian
HS 578T breast = tested on: HS 578T breast
NCI/ADR-RES ovarian = tested on: NCI/ADR-RES ovarian
T-47D breast = tested on: T-47D breast
BT-549 breast = tested on: BT-549 breast
MDA-MB-435 melanoma = tested on: MDA-MB-435 melanoma
SW-620 colon = tested on: SW-620 colon
MCF7 breast = tested on: MCF7 breast
HCT-116 colon = tested on: HCT-116 colon
HCC-2998 colon = tested on: HCC-2998 colon
KM12 colon = tested on: KM12 colon

Row | Compound | growth (SR leukemia) | growth (RPMI-8226 leukemia) | growth (OVCAR-8 ovarian) | growth (OVCAR-5 ovarian) | growth (OVCAR-4 ovarian) | growth (SK-OV-3 ovarian) | growth (IGROV1 ovarian) | growth (OVCAR-3 ovarian) | growth (HS 578T breast) | growth (NCI/ADR-RES ovarian) | growth (T-47D breast) | growth (BT-549 breast) | growth (MDA-MB-435 melanoma) | growth (SW-620 colon) | growth (MCF7 breast) | growth (HCT-116 colon) | growth (HCC-2998 colon) | growth (KM12 colon)
1 | CCCn1c(=S)sc2c(NNC(C)=O)nc(C)nc21 | 158% (inactive) | 93.1% (inactive) | 102% (inactive) | 98% (inactive) | 101% (inactive) | 99.9% (inactive) | 37.1% (inactive) | 118% (inactive) | 97.7% (inactive) | 101% (inactive) | 78.9% (inactive) | 110% (inactive) | 115% (inactive) | 101% (inactive) | 95.9% (inactive) | 95.3% (inactive) | 94.8% (inactive) | 97% (inactive)
2 | CC(=O)c1sc(-c2ccc(F)cc2)cc1O | 82.6% (inactive) | 105% (inactive) | 104% (inactive) | 111% (inactive) | 79.5% (inactive) | 102% (inactive) | 115% (inactive) | 109% (inactive) | 117% (inactive) | 106% (inactive) | 98.4% (inactive) | 93.8% (inactive) | 96.1% (inactive) | 106% (inactive) | 94.5% (inactive) | 95.3% (inactive) | 103% (inactive) | 95.6% (inactive)
3 | C[C@H]1[C@H](C)CC[C@]2(C(=O)NCCNCCN)CC[C@]3(C)C(=CC[C@@H]4[C@@]5(C)CCC(=O)C(C)(C)[C@@H]5CC[C@]43C)[C@H]12 | -38.7% (active) | -16.3% (active) | 33.6% (inactive) | 94.1% (inactive) | 77.4% (inactive) | 87.4% (inactive) | 52.7% (inactive) | 9.12% (active) | 72.5% (inactive) | 88.2% (inactive) | 39.8% (inactive) | 92.3% (inactive) | -75.7% (active) | -74.7% (active) | 12.6% (inactive) | -51.8% (active) | -43.7% (active) | 11.4% (inactive)
4 | C=C(C)[C@@H]1CC[C@]2(CO)CC[C@]3(C)[C@H](CC[C@@H]4[C@@](C)(CCCN)[C@H](C(=C)C)CC[C@]43C)[C@@H]12 | -14% (active) | -43.2% (active) | -40.4% (active) | -78.5% (active) | -67.8% (active) | -82.4% (active) | -96.2% (active) | -61.7% (active) | -52.3% (active) | -80.4% (active) | -40.5% (active) | -92.8% (active) | -97% (active) | -89.5% (active) | -89.3% (active) | -88.3% (active) | -80.1% (active) | -79.6% (active)
5 | COC(=O)/C=C1/SC(=Nc2ccc(F)cc2)N(CCc2c[nH]c3ccc(O)cc23)C1=O | -4.72% (active) | 4.11% (active) | 26.1% (inactive) | 76.3% (inactive) | 30.3% (inactive) | 80.8% (inactive) | 24.6% (inactive) | 21.5% (inactive) | 37.4% (inactive) | 32.7% (inactive) | 23.7% (inactive) | 8.93% (active) | 25.4% (inactive) | 53.7% (inactive) | 17% (inactive) | 23.1% (inactive) | 45.9% (inactive) | 38.3% (inactive)
6 | CN(C)CCCNC(=O)c1cncnc1Nc1ccc2c(ccn2Cc2cccc(F)c2)c1 | -10.3% (active) | 86.3% (inactive) | 101% (inactive) | 97.5% (inactive) | 116% (inactive) | 111% (inactive) | 90.1% (inactive) | 93.4% (inactive) | 81.3% (inactive) | 99.2% (inactive) | 101% (inactive) | 92.2% (inactive) | 79.6% (inactive) | 88.3% (inactive) | 71.4% (inactive) | 66% (inactive) | 97.6% (inactive) | 98% (inactive)
7 | CS(=O)(=O)Nc1cc(-c2ccc3ncnc(Nc4ccc5c(cnn5Cc5ccncc5)c4)c3c2)cnc1Cl | 44.6% (inactive) | 64.3% (inactive) | 82.5% (inactive) | 59% (inactive) | 84.8% (inactive) | 54.9% (inactive) | 0.593% (active) | 37% (inactive) | -6.14% (active) | 88.2% (inactive) | 2.48% (active) | 16.1% (inactive) | 63.2% (inactive) | 68.6% (inactive) | 31.3% (inactive) | 75.2% (inactive) | 73.7% (inactive) | 93.4% (inactive)
8 | N=C(N)c1ccc(-c2ccc(-c3cc(Cl)cc(Cl)c3)s2)s1 | -29.4% (active) | -26% (active) | -34.6% (active) | 3.07% (active) | -58% (active) | 88.7% (inactive) | -26.7% (active) | -76.2% (active) | 87.6% (inactive) | -21.4% (active) | -50% (active) | 87.8% (inactive) | -69.7% (active) | -39.8% (active) | -64.2% (active) | -52.5% (active) | -59.9% (active) | -58.6% (active)
9 | O=C(/C=C/c1ccccc1)c1cccc2ccccc12 | 8.29% (active) | 6.78% (active) | 19.9% (inactive) | 103% (inactive) | 41.3% (inactive) | 62.2% (inactive) | 47.3% (inactive) | 22.4% (inactive) | 32.1% (inactive) | 24.9% (inactive) | 32.9% (inactive) | 62.5% (inactive) | 16.8% (inactive) | 9.3% (active) | 11.6% (inactive) | 32% (inactive) | 48.3% (inactive) | 37.4% (inactive)
10 | O=C1O[C@@H](c2ccccc2Cl)[C@@H]2c3cc4c(cc3CCN12)OCO4 | 100% (inactive) | 94.4% (inactive) | 98.7% (inactive) | 113% (inactive) | 104% (inactive) | 119% (inactive) | 94% (inactive) | 100% (inactive) | 101% (inactive) | 104% (inactive) | 69.9% (inactive) | 101% (inactive) | 105% (inactive) | 97.2% (inactive) | 103% (inactive) | 94.9% (inactive) | 106% (inactive) | 97.8% (inactive)
11 | CCOC(=O)/C=C1\S/C(=N\Nc2cc(=O)[nH]c3ccc(Br)cc23)N(c2ccccc2)C1=O | 3.76% (active) | -12.5% (active) | 72.2% (inactive) | 102% (inactive) | 58% (inactive) | 110% (inactive) | 58.7% (inactive) | -17% (active) | 74.7% (inactive) | 97.1% (inactive) | 7.62% (active) | 75.1% (inactive) | 94.5% (inactive) | 27.8% (inactive) | 22.2% (inactive) | 27.1% (inactive) | 110% (inactive) | 88.5% (inactive)
12 | CSc1ccc2c3c(n(C[C@H](O)CO)c(=O)c2c1)-c1ccccc1C3=O | 1.4% (active) | -17.3% (active) | 33.3% (inactive) | 62.2% (inactive) | 85% (inactive) | 81.6% (inactive) | 52.5% (inactive) | 76.5% (inactive) | 83.3% (inactive) | 56% (inactive) | 27.3% (inactive) | 46.9% (inactive) | 72% (inactive) | 27.6% (inactive) | 11.5% (inactive) | -20.6% (active) | 88.8% (inactive) | 25.3% (inactive)
13 | Nc1nc(N)c2c(n1)NC(c1cccc(Nc3ccnc4cc(C(F)(F)F)ccc34)c1)CC(c1ccc3c(c1)OCO3)=N2 (stereo not drawn) | 1.91% (active) | 17% (inactive) | 73.4% (inactive) | 123% (inactive) | 85.9% (inactive) | 76.8% (inactive) | 73% (inactive) | 65.7% (inactive) | 66.9% (inactive) | 84.1% (inactive) | 90.6% (inactive) | 112% (inactive) | 9.59% (active) | 54.6% (inactive) | 33.3% (inactive) | 39.9% (inactive) | 75.7% (inactive) | 38.6% (inactive)
14 | COc1ccc(-c2nc3ccc(C)cc3c3c2c(=O)n(C)c(=O)n3C)cc1OC | 99.4% (inactive) | 101% (inactive) | 107% (inactive) | 97% (inactive) | 122% (inactive) | 109% (inactive) | 108% (inactive) | 111% (inactive) | 74.3% (inactive) | 92.5% (inactive) | 106% (inactive) | 120% (inactive) | 90% (inactive) | 103% (inactive) | 97.7% (inactive) | 105% (inactive) | 98.2% (inactive) | 116% (inactive)
15 | COc1ccc(C(c2cc(OC)c(OC)c(OC)c2)N2CCCCC2)cc1 (stereo not drawn) | 18.5% (inactive) | 51.2% (inactive) | 50.1% (inactive) | 69.6% (inactive) | 69.2% (inactive) | 16.7% (inactive) | 47.1% (inactive) | 8.29% (active) | 16.6% (inactive) | 24% (inactive) | 33.6% (inactive) | 49.7% (inactive) | -21.8% (active) | 14.5% (inactive) | 23.6% (inactive) | 29.1% (inactive) | 79.6% (inactive) | 30.2% (inactive)
16 | Cc1cn(C)cn1 | 99.4% (inactive) | 102% (inactive) | 106% (inactive) | 102% (inactive) | 100% (inactive) | 120% (inactive) | 117% (inactive) | 108% (inactive) | 138% (inactive) | 109% (inactive) | 104% (inactive) | 101% (inactive) | 98.4% (inactive) | 108% (inactive) | 94.9% (inactive) | 105% (inactive) | 108% (inactive) | 105% (inactive)
